Data published in PubChem BioAssay (NCI).
Compounds without any hit were thinned out: in the full panel of roughly 83,000, 20% have a hit.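 The endpoint reported here, percent growth, reads 100 for growth as untreated, 0 for no net growth and -100 for all cells dead.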 Calls of active or inactive are those of the source. Rule for the calls: active = growth percent below 10; inactive = the rest.

system: SR leukemia; experiment: NCI-60 one-dose screen, 48 h (100 = growth as untreated, 0 = no growth, -100 = all killed); conditions: 10 µM unless noted

| SMILES | growth |
| --- | --- |
| COc1cc2c(c(OC)c1OC)C(=O)/C(=C/c1cc(C)c(O)c(C)c1)S2 | 33.8% (inactive) |
| COc1cc(CNC(=O)/C=C/C=C/c2ccc3c(c2)OCO3)ccc1OCc1cn(-c2ccc(Cl)c(Cl)c2)nn1 | 24.8% (inactive) |
| COc1ccccc1C(=O)NC(=S)Nc1ccc(-c2nc3ccccc3[nH]2)cc1 | 13.6% (inactive) |
| O=C(/C=C/C12c3ccccc3C(c3ccccc31)C1C(=O)N(c3ccccc3)C(=O)C12)c1ccc(Cl)cc1 (stereo not drawn) | 16.9% (inactive) |
| COc1cc(NC(=O)c2cccc(-c3cc(=O)c4c(O)c(OC)c(OC)cc4o3)c2)cc(OC)c1OC | 54.4% (inactive) |
| Nc1c(C(=O)c2ccc(Cl)s2)sc2nc3c(cc12)CCCC3 | 97.3% (inactive) |
| N#Cc1c(-c2ccccc2)nc(SCC2CO2)nc1N1CCOCC1 (stereo not drawn) | 72.5% (inactive) |
| CCCCN(CCCC)CCCn1c(=O)c2sc3ncccc3c2n2nnc(-c3ccccc3)c12 | 99.2% (inactive) |
| CC1(C)CC(=O)c2c(ccc(C(=O)C[C@H](N)CO)c2N)O1 | 16.7% (inactive) |
| COc1ccc(NC(=O)c2cccc(-c3cc(=O)c4c(O)c(OC)c(OC)cc4o3)c2)cc1 | 80.8% (inactive) |
| CCn1c(Sc2nnc(NC(C)=O)s2)nc2c1c(=O)n(C)c(=O)n2C | 98.1% (inactive) |
| COc1cc(NC(=O)c2cccc(-c3cc(=O)c4c(OC)c(OC)c(OC)cc4o3)c2)cc(OC)c1OC | 29.8% (inactive) |
| CN(C)CN1CCN(c2ccc3nc(-c4ccc5nc(-c6ccc(C(F)(F)F)cc6)[nH]c5c4)[nH]c3c2)CC1 | 17.7% (inactive) |
